High-throughput results deposited in PubChem BioAssay by National Center for Advancing Translational Sciences (NCATS).
HCV inhibitor = HCV inhibition | Huh7.5.1 HCVcc-Cre infection, luciferase reporter, 44 h | Potency, µM (doses to about 41.8 µM), most hits filed as inhibitors | 340,000 compounds, 3.4% hits | AID 651820; active means well fitted inhibition curve with a large enough effect; inconclusive means small, poorly fitted or top-dose-only effect, or another doubt; inactive means no such curve, though single readings can be large or run the other way
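Compounds are dispensed onto cells plated 4 h earlier at 1,000 per well, with HCVcc-Cre virus (about 0.5 moi) added next. Following 44 h of culture, luminescent signal is measured for 15 sec after 15 min with substrate at room temperature.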
LASV entry inh = Lassa virus entry inhibition. Lassa virus pseudotype entry inhibition, cell reporter. AID 540256. 300,000 compounds, 1.2% hits. Potency, µM (titrated, usually from 37.9 µM), hits mostly inhibitors; calls by dose curve; tested in HEK293 cells; further: nearly all actives have a fitted effect of over 50% in size
FMDV inh = antivirals against foot and mouth disease virus. AID 1159524. FMDV antiviral cell-based qHTS. 410,000 compounds, 1.2% hits. Potency, µM (highest dose often 57.9 µM), actives largely listed as inhibitors; calls by dose curve; tested in HEK293T cells; further: read-out not given here; nearly all actives have a fitted effect of over 45% in size
Marburg entry inh = Marburg virus entry inhibition; Marburg virus pseudotyped entry inhibition, cell reporter; Potency, µM (series often up to 37.8 µM), most hits filed as inhibitors; 300,000 compounds, 1.8% hits; calls by dose curve; tested in HEK293 cells
HCMV antiviral = inhibitors of human cytomegalovirus; HFF cells, HCMV-luciferase reporter, 72 h; stronger effect = lower value; activity change, negative = inhibition, % at 57.5 µM; 410,000 compounds, 4.5% hits; in the data active means activity change below about -60%; inconclusive means no clear call, values can overlap the other calls; inactive means above about -39%
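Steps: HFFs plated, 16 h 37C; compounds added; HCMV-luciferase added to MOI 1 PFU/cell; 72 h 37C; OneGlo reagent, 5 min room temperature; luminescence read, normalized to controls.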
A number is an active result; n = inactive; u = inconclusive; x = not tested or not shown; + = active, no number; ! = not active in a repeat; [ ] = dose if it differs, or a comment. Shown are actives, neighbours in structure and some others; about 7.9% of the full set was active somewhere.

SMILES	HCV inhibitor	LASV entry inh	FMDV inh	Marburg entry inh	HCMV antiviral
N#Cc1cc(C(=O)c2cc(Cl)ccc2O)cn(-c2ccccc2)c1=O	n	n	n	n	n
COc1ccc(S(=O)(=O)Nc2ccc3oc4c(c3c2)CCCC4)cc1	x	u	n	10µM	n
CC(=O)c1ccc(Sc2nnnn2-c2ccccc2)c([N+](=O)[O-])c1	u	n	31.6µM	u	-67.2
O=C(O)c1ccc(-c2nc(-c3ccccc3)c(-c3ccccc3)[nH]2)cc1	n	u	n	n	n
C[C@@H]1CC[C@H]2C(=O)O[C@H](CN=[N+]=[N-])CN2[C@@H]1c1ccc(Br)cc1	x	x	x	n	x
Oc1ccccc1/C=N/Nc1nccnc1Cl	u	13µM	n	u	-100.3
Cc1ccc(C)c(NC(=O)Cn2c(=O)nc(-c3ccccc3)c3ccccc32)c1	x	u	n	x	n
COc1ccc(/C=C/C(=O)Nc2ccc3nc4n(c(=O)c3c2)CCCC4)cc1OC	n	x	n	x	n
CC(C)CCCN1C(N(C)C)=NC[C@@H]1Cc1ccccc1	u	x	n	x	n
O=C1CCCC=C1C(O)COCc1ccccc1 (stereo not drawn)	x	x	x	n	x
Cc1nc2ccc(NC(=O)c3cc(S(=O)(=O)N(C)c4ccccc4)ccc3Cl)cc2s1	u	n	u	u	u
O=C(Cc1cccnc1)N1CC(=O)N2[C@@H](CO)[C@H](c3ccc(Br)cc3)[C@@H]2C1	x	x	x	x	n
COC(=O)c1ccc2c(c1)C(NC(C)=O)CCc1cc(OC)c(OC)c(OC)c1-2 (stereo not drawn)	n	u	n	u	-81
COc1ccc(-n2c(-c3ccc(Br)cc3)c[n+]3c2CCC3)cc1	n	u	u	u	-92.3
c1ccc(Cc2nnc3sc(-c4cccnc4)nn23)cc1	n	n	n	n	-63
CCNC(=S)Nc1ccc(Cl)cc1Cl	n	u	n	n	-65
Cc1cc(C)n(C[C@@H]2CC(=O)N(c3ccc(F)c(Cl)c3)C2=O)n1	x	x	x	n	x
COc1ccc(CCNCc2ccc(OC)c(OC)c2OC)cc1	n	n	x	n	n
O=C1Nc2ccccc2N(O)N1c1cc(-c2ccc(Cl)cc2)[nH]n1	n	x	n	x	u
CCN(CCCNC(=O)c1ccc(Sc2ccc(Cl)cc2)c(NC(C)=O)c1)c1cccc(C)c1	x	n	n	x	n
O=C(/C=C/c1ccc(Cl)cc1Cl)Nc1ccc(CN2CCOCC2)cc1	3.2µM	x	u	x	-86
COc1ccc(NC(=O)Cc2coc3cc(C)c(C(C)C)cc23)cc1S(=O)(=O)N1CCOCC1	7.1µM	u	n	u	-67
Cc1cc(N2CCCCC2)nc(N2CCCCC2)n1	n	x	n	x	-61.4
Cc1cc(CNC(=O)c2cc(-c3ccccc3)nc3ccccc23)nn1C	n	n	n	n	n
C[C@H](NC(=O)c1nc[nH]c1C(=O)N[C@@H](Cc1ccccc1)C(=O)OC(C)(C)C)C(=O)OC(C)(C)C	11µM	x	n	x	n
SMILES	HCV inhibitor	LASV entry inh	FMDV inh	Marburg entry inh	HCMV antiviral
COc1ccc(N2CCN(C(=O)c3nn(C)c4c3CSc3ccccc3-4)CC2)cc1	x	n	n	n	u
CCOC(=O)c1nc(S(C)(=O)=O)ncc1N1CCOCC1	n	n	x	n	n
CCOC(=O)c1c(NC(=O)C2CCCCC2C(=O)O)sc2c1CCCC2 (stereo not drawn)	x	x	x	n	x
CCOC(=O)c1nnn(-c2nc(N3CCCC3)nc(N3CCCC3)n2)c1-c1ccccc1	17.8µM	u	n	n	n
CC[C@@]1(C(=O)OC)N[C@H](CN(C)C(=O)NC(C)C)[C@@H]2C(=O)N(Cc3ccccc3)C(=O)[C@@H]21	n	x	n	x	n
N#Cc1c(N)n(CCc2ccc(F)cc2)c2nc3ccccc3nc12	n	n	n	n	-69
COc1ccc(C(=O)NCc2nnc(SCC(=O)N3CCc4ccccc43)n2Cc2ccccc2)cc1	n	n	u	n	n
CCCCNCC(=O)Nc1sc(C)c(C)c1C(=O)OCC	11µM	n	n	n	n
O=C(OCc1ccc(F)cc1)c1ccc2c(c1)-c1ccccc1C2=O	n	1.1µM	n	n	n
COc1ccc(C(CNC(=O)c2cccc(S(=O)(=O)Nc3cccc(C)c3)c2)N2CCOCC2)cc1 (stereo not drawn)	n	n	n	u	n
CCCC(=O)N1CCC1(C)C(=O)Nc1ccc2scnc2c1 (stereo not drawn)	x	x	n	x	x
CN(Cc1ccon1)Cc1cn(C)nc1-c1ccc2c(c1)OCCO2	n	n	n	u	n
Cc1ccc(-n2sc3cc(F)ccc3c2=O)c(C)c1	x	x	u	x	-70.4
